PAX8 inh HTS: PAX8 transcriptional activity inhibition | inhibition, % at 12.6 µM | RMG-I TPO-luciferase reporter, SteadyGlo, 24 h | 1.2% of 360,000 active;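 active means mean replicate inhibition at least 60% with every replicate also reaching 60%; inconclusive means only one of the two criteria is met; inactive means mean below 60% and not all replicates reaching 60%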;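 further: luciferase light reporting Pax8 driven TPO promoter activity; plate controls were median of neutral control wells for no effect and mitoxantrone controls for full effect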
EWS-Fli block: EWS/Fli transcriptional activity inhibition; A673 NR0B1-luciferase reporter, viability-normalised; inhibition, % at 12.6 µM; 0.67% of 350,000 active; AID 651661;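 active means mean inhibition of at least 50% after viability correction, with every replicate also passing that limit; inconclusive means mean reaches 50% but only one of two replicates passes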;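 further: firefly luciferase signal divided by Alamar Blue viability fluorescence both relative to DMSO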
rRNA inh HTS: inhibitors of bacterial rRNA selective over humanized ribosomes | E. coli WT GFP vs humanized-ribosome RFP mutants, fluorescence, 24 h; hits give low values; DMSO median 0, no signal -100 | GFP signal change (wild-type ribosome), % (no concentration beside the values) | 1.6% of 350,000 active | AID 720706;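 active means significant combined selectivity score with lowered wild-type GFP, culture density cut under 30%, mutant RFP and density less affected; inactive means any of these conditions unmet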
LGR2 inh: inhibitors of bursicon-induced Drosophila LGR2 receptor cAMP signaling | inhibition, % at 9.99 µM | HEK293 LGR2, CRE-luciferase, bursicon-stimulated, 4 h | AID 720647 | 0.35% of 380,000 active;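 active means drop in luminescence signal, shown as inhibition above about 50% in the replicate tests, limit read from the data, passing the limit was not always enough; inconclusive means probably only some replicates passing the limit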;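 further: agonist challenge used bursicon conditioned medium at about half maximal strength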
PGC1a acetyl inh: lowers PGC1a acetylation signal in U2OS cells | 0.17% of 350,000 active | inhibition, % at 15.6 µM | AID 651687 | AlphaScreen anti-acetyl-lysine; with virally co-expressed GCN5 acetyltransferase;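 active means every replicate shows inhibition of at least 40%; inconclusive means mean inhibition at least 40% but some replicate below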;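 further: 0% = neutral control wells and 100% = positive control wells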
SIRT5 block: blocks human SIRT5 desuccinylation of peptide; Q9NXA8; Purified SirT5, succinyl-peptide AMC, trypsin-coupled fluorescence; inhibition, % at 15 µM; 1.1% of 330,000 active; AID 652115; in the data active means inhibition above about 15%; inconclusive means no clear call, values can overlap the other calls
Target sequence (Q9NXA8 whole entry, looked up): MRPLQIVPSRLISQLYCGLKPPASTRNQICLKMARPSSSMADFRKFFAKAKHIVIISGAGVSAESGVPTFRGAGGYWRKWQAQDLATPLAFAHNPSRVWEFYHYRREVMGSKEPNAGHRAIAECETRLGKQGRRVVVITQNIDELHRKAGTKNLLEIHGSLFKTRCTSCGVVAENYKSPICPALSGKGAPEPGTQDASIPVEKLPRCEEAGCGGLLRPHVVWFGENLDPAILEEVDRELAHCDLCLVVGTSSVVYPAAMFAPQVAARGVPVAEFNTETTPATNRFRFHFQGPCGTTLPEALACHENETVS
Starred values were filed as active, the others as inactive; u = inconclusive; x = no result shown; ! = a repeat was not active. Shown are actives, neighbours in structure and some others; about 3.4% of the full set was active somewhere.

SMILES | PAX8 inh HTS | EWS-Fli block | rRNA inh HTS | LGR2 inh | PGC1a acetyl inh | SIRT5 block
O=C(CNC(=O)c1ccccc1F)NCCc1ccc(Cl)cc1Cl | -10 | -9 | 1 | 9 | 7 | -1
CCNC(=O)[C@H]1[C@H](CO)[C@H]2Cn3c(ccc(-c4ccc(F)cc4)c3=O)[C@@H]1N2Cc1ccccc1F | 0 | -1 | -2 | 3 | 6 | -14
CNc1ccc(Br)cc(C(=O)/C=C/c2ccc(OC)cc2)c1=O | -4 | x | x | 11 | x | x
CO[C@H]1CN(C)C(=O)c2ccc(NC(C)=O)cc2OC[C@H](C)N(Cc2nccs2)C[C@@H]1C | -18 | x | 1 | -7 | -5 | 18*
COc1ccc2oc(C)c(C(=O)c3ccc([N+](=O)[O-])cc3)c2c1 | 93* | -8 | -19 | -9 | x | -2
CC(C)c1ccc(NC(=S)Nc2ccc3cn[nH]c3c2)cc1 | -44 | -53 | -46* | -3 | 5 | 0
COC(=O)CCC(=O)N(CCN(Cc1ccccc1)C(=O)CCC(=O)OC)Cc1ccccc1 | 13 | 4 | -16* | x | x | -6
CCC(C)(C)C1CCC(=NNc2nc3ccccc3[nH]2)CC1 (stereo not given) | -3 | -7 | -13 | -1 | x | -8
Cc1cc(Br)ccc1OCc1nnc(-c2ccccc2)o1 | -78 | -88 | 2 | -84 | -1 | -3
CO[C@@H]1CN(C)C(=O)c2cc(NC(=O)C3CCOCC3)ccc2OC[C@@H](C)N(S(=O)(=O)c2ccc(C)cc2)C[C@H]1C | -9 | -8 | x | x | -16 | -4
COc1ccc(-c2[nH]ncc2CN(CCO)CC23CC4CC(CC(C4)C2)C3)c(OC)c1 | 2 | 0 | -7 | 5 | -1 | 24*
C[C@H](CO)N1C[C@H](C)[C@H](CN(C)Cc2ccc(F)cc2)Oc2ncc(-c3cccc(C(F)(F)F)c3)cc2C1=O | x | 36 | -25 | 0 | -17 | -2
Cc1ccc(C(=O)Nc2nc(-c3ccccn3)cs2)cc1S(=O)(=O)N1CCOCC1 | 82* | 15 | -7 | 13 | 10 | 4
Cc1onc(-c2ccccc2)c1C(=O)NC(=S)NNC(=O)c1ccc(O)cc1O | 86* | x | x | 11 | x | x
O=C(Cn1nc(-c2ccc(Cl)cc2)ccc1=O)NCC1CCCO1 (stereo not given) | 2 | -1 | 0 | 4 | -4 | 19*
Cc1cc(-c2nnc(SCC(=O)Nc3nc(-c4ccc(Cl)cc4)cs3)o2)no1 | -21 | -19 | -33* | 23 | 2 | 0
Cc1ccc2nc(-c3ccc(NC(=O)COC(=O)c4ccc([N+](=O)[O-])o4)cc3)sc2c1 | 34 | 55* | -4 | 83* | x | x
CN(C)CCCNC(=O)C[C@H]1CC[C@@H]2[C@H](COC[C@H](O)CN2CC2CCCC2)O1 | -11 | 7 | 0 | 1 | 4 | 9
Cc1cc(O)c(C(C)C)cc1C1(c2cc(C(C)C)c(O)cc2C)OC(=O)c2ccccc21 | 89* | 29 | 1 | 70* | -3 | -6
CCCCC(=O)Nc1nc2c(OC)ccc(OC)c2s1 | -3 | 2 | -2 | -1 | x | -3
COc1cccc(-c2ccc(C3[C@@H]4CN(C(=O)C5CC5)C[C@H]3N4)cc2)c1 (stereo not given in full) | 80*! | -13 | -1 | 62*! | -31 | 5
O=C(CC1CC1)N[C@H]1CC[C@@H](CCNS(=O)(=O)c2ccc(Cl)cc2)O[C@@H]1CO | 1 | 3 | -1 | 5 | 67* | -2
O=C(C[C@H]1C[C@H]2c3cc(NC(=O)NC4CCCCC4)ccc3O[C@H]2[C@H](CO)O1)NC1CCCC1 | x | x | 5 | x | x | x
CN(C)C(=O)[C@H]1[C@H](CO)[C@H]2Cn3c(ccc(-c4ccccc4F)c3=O)[C@H]2N1C(=O)c1cnccn1 | -3 | -3 | 2 | 4 | x | -2
C[C@H](CO)N1C[C@H](C)[C@@H](CN(C)S(=O)(=O)c2cn(C)cn2)Oc2cc(C3=CCCCC3)ccc2S1(=O)=O | 9 | 6 | -3 | -5 | -2 | 6
SMILES | PAX8 inh HTS | EWS-Fli block | rRNA inh HTS | LGR2 inh | PGC1a acetyl inh | SIRT5 block
COc1cccc(NC(=O)c2cccc(C(=O)Nc3cccc(OC)c3)c2)c1 | -17 | -13 | 7 | 6 | x | -2
CCCC#Cc1cnc2c(c1)C(=O)N([C@@H](C)CO)C[C@H](C)[C@H](CN(C)C(=O)Nc1ccc(OC)cc1)O2 | x | -7 | 0 | -3 | -3 | -1
C=C1C(=O)[C@]23C[C@H]1CCC2[C@]1(C)CCC[C@@](C)(C(=O)O)C1C[C@@H]3O (stereo not given in full) | 117* | 40 | 9 | 25 | u | x
Cc1ccc(N2CN(Cc3cccnc3)CNC2=S)c(C)c1 | 3 | x | x | 28 | x | x
CC[C@H](C)C1OC(=O)[C@@H](C)[C@@H](CC)NC(=O)[C@H](C)N(C)C(=O)C(C)(C)C(=O)C(C)NC(=O)[C@H](Cc2ccc(OC)cc2)N(C)C(=O)[C@H](C(C)C)N(C)C(=O)CNC(=O)[C@H](CC(C)C)N(C)C(=O)CNC1=O (stereo not given in full) | x | x | x | x | 74* | x
CCCCOC(=O)NC1CCc2cc(OC)c(OC)c(OC)c2-c2ccc(SC)c(=O)cc21 (stereo not given) | 79* | 55* | 5 | -2 | -9 | 5
COC(=O)C[C@H]1CC[C@@H]2[C@@H](COc3ccc(NC(=O)c4cccc(OC)c4)cc3C(=O)N2C)O1 | 3 | -44 | -8 | 11 | -12 | -2
Cc1ccc(S(=O)(=O)Nc2ccc3c(c2)C(=O)N([C@@H](C)CO)C[C@H](C)[C@@H](CN(C)S(=O)(=O)c2ccc(Cl)cc2)O3)cc1 | -2 | -3 | -1 | -20 | 2 | -1
O=C(CSc1nnc(-c2ccccc2)n1Cc1ccccc1)NNC(=O)c1ccccc1O | 22 | 79* | -38 | 6 | 14 | 4
CC(C)CC1C(=O)N(Cc2cn(CC3CCCCC3)nn2)CCS(=O)(=O)N1Cc1ccc(-c2cccc(CO)c2)cc1 (stereo not given) | 43 | 16 | 5 | 48 | -48 | 2
CNC[C@H]1Oc2ccc(NC(C)=O)cc2CC(=O)N(C)C[C@H]1C | x | x | -1 | x | x | x
COc1ccc(CCN(C)CCc2ccc(OC)c(OC)c2)cc1OC | -11 | 4 | x | -14 | x | -1
COCC(=O)N(C)C[C@@H]1Oc2cc(-c3ccc(C#N)cc3)ccc2S(=O)(=O)N([C@H](C)CO)C[C@@H]1C | -17 | -1 | -6 | -10 | 4 | 1
CC(C)CC#Cc1ccc2c(c1)O[C@H](CN(C)C(=O)CC1CC1)[C@H](C)CN([C@H](C)CO)S2(=O)=O | 39 | -22 | -17 | 0 | -8 | 9
O=C(CN1C(=O)S/C(=C\c2ccccc2)C1=O)NNC(=O)c1ccccc1O | x | x | x | -1 | x | x
C[C@@H]1CN([C@H](C)CO)C(=O)c2cc(C#CC3(O)CCCC3)cnc2O[C@@H]1CN(C)C(=O)C1CCOCC1 | -17 | -6 | 1 | -7 | 2 | -2
CCc1c(Cc2ccccc2)ncn1CCc1ccccc1OC | 78* | 35 | -52 | 1 | x | x
C=CCNc1nnc(Cl)c2ccccc12 | x | 7 | -9 | -9 | 8 | 26*
CCC(=O)N1C[C@@H](C)[C@@H](OC)CN(C)C(=O)c2cc(NC(=O)CC(F)(F)F)ccc2OC[C@@H]1C | -24 | x | 1 | 16 | 1 | 21*
CCOc1ccc(C)cc1S(=O)(=O)n1cnc2ccccc21 | -2 | 59* | 5 | 1 | 2 | 0

High-throughput results: PubChem, Broad Institute
